Measurements: PubChem BioAssay (EPA / NIEHS)
Results filed as inconclusive are left out. Active and inactive are the calls of the source. The calls were made as follows: active = hit-call score of the fitted dose curve at least 0.9, where 1 is the maximum; inconclusive = response in the unintended direction; inactive = score below 0.9.

How the values were obtained:
[1] = biological target: human FYN Proto-Oncogene, Src family Tyrosine Kinase (Fyn), FYN (gene 2534) (UniProt P06241); assay: NVS_ENZ_hFyn: NovaScreen (NVS) Enzymatic Assay for human FYN Proto-Oncogene, Src family Tyrosine Kinase (Fyn) (AID 2283161)
Outline: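 Cell-free kinase activity read by fluorescence after mobility-shift separation of substrate and product, 1 h post-dose. Initial single concentration 25 uM in duplicate, then concentration-response follow-up; DMSO baseline.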

[2] = biological target: human Colony Stimulating Factor 1 Receptor (CSF1R), CSF1R (gene 1436) (UniProt P07333); assay: NVS_ENZ_hCSF1R: NovaScreen (NVS) Enzymatic Assay for human Colony Stimulating Factor 1 Receptor (CSF1R) (AID 2283150)
Outline: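 Compounds screened in duplicate at 25 uM, then concentration-response (top 50 uM) for those passing threshold such as 30% inhibition; recombinant CSF1R activity measured 1 h post-dosing via fluorescent substrate/product mobility-shift separation, loss of signal versus DMSO.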

[3] = biological target: human Fibroblast Growth Factor Receptor 1 (FGFR1), FGFR1 (gene 2260) (UniProt P11362); assay: NVS_ENZ_hFGFR1: NovaScreen (NVS) Enzymatic Assay for human Fibroblast Growth Factor Receptor 1 (FGFR1) (AID 2283159);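 as to AC50: hits lower the signal so potencies describe inhibitors of the kinase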
Outline: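 Cell-free recombinant kinase with fluorescent substrate, product separated by electrophoretic mobility shift; read 1 hour after dosing, loss of signal relative to DMSO. Initial screen in duplicate at 25 uM, actives followed in concentration series.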

[4] = biological target: Glycogen synthase kinase-3 beta (Homo sapiens) (UniProt P49841); assay: NVS_ENZ_hGSK3b: NovaScreen (NVS) Enzymatic Assay for human Glycogen Synthase Kinase-3 beta (GSK3b) (AID 2283165)
Outline: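 Recombinant enzyme with specific fluorescent substrate, 1 h, product separated by electrophoretic mobility shift. Primary duplicate screen at 25 uM; actives (e.g. 30% inhibition) followed in singleton concentration-response to 50 uM. Signal loss fitted versus DMSO.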

[5] = biological target: human Esterase Plasma (ES), BCHE (gene 590) (UniProt P06276); assay: NVS_ENZ_hES: NovaScreen (NVS) Enzymatic Assay for human Esterase Plasma (ES) (AID 2283157)
Outline: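 Human plasma-derived enzyme, cell-free, colorimetric readout at 0.25 h. Primary screen 25 uM in duplicate; hits (e.g. ≥30% inhibition) rerun singleton up to 50 uM. DMSO = negative control/baseline.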

[6] = biological target: human Casein Kinase 1-delta (CK1D), CSNK1D (gene 1453) (UniProt P48730); assay: NVS_ENZ_hCK1D: NovaScreen (NVS) Enzymatic Assay for human Casein Kinase 1-delta (CK1D) (AID 2283148)
Outline: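 Recombinant human CK1-delta, cell-free; fluorescent substrate with electrophoretic mobility-shift separation of product, read 1 h after dosing. Single 25 uM duplicate screen, then concentration-response up to 50 uM; loss of signal vs DMSO.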

[7] = biological target: human Elastase, ELANE (gene 1991) (UniProt P08246); assay: NVS_ENZ_hElastase: NovaScreen (NVS) Enzymatic Assay for human Elastase (AID 2283153)
Outline: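 Concentration-response to 50 uM max, run singly for chemicals passing a threshold (e.g., 30% inhibition) in a duplicate 25 uM single-point screen. Neutrophil-derived human elastase, absorbance read-out of enzyme activity at 1.5 h; DMSO baseline.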

[8] = biological target: Histone deacetylase 3 (Homo sapiens) (UniProt O15379); assay: NVS_ENZ_hHDAC3: NovaScreen (NVS) Enzymatic Assay for human Histone Deacetylase 3 (HDAC3) (AID 2283163)
Outline: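 Cell-free enzyme format: loss of fluorescent product after mobility-shift separation, 1 h incubation, recombinant human HDAC3. Single 25 uM duplicate screen first, then concentration series to a 50 uM top for hits; DMSO as baseline.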

[9] = biological target: human Epidermal Growth Factor Receptor (EGFR), EGFR (gene 1956) (UniProt P00533); assay: NVS_ENZ_hEGFR: NovaScreen (NVS) Enzymatic Assay for human Epidermal Growth Factor Receptor (EGFR) (AID 2283151)
Outline: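 Cell-free kinase assay, fluorescence plus electrophoretic mobility shift separating substrate and product, read 1 hour after dosing; loss of signal vs DMSO. Duplicate screen at 25 uM, then concentration-response to 50 uM.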

[10] = biological target: human Ephrin type-A Receptor 2 (EphA2), EPHA2 (gene 1969) (UniProt P29317); assay: NVS_ENZ_hEphA2: NovaScreen (NVS) Enzymatic Assay for human Ephrin type-A Receptor 2 (EphA2) (AID 2283155)
Outline: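 Enzyme activity of recombinant EphA2 read by fluorescence after mobility-shift separation, 1 h after dosing. Chemicals first tested at 25 uM (duplicate); those passing threshold run as concentration series, top 50 uM, single replicate, relative to DMSO.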

[11] = biological target: human Ephrin type-A Receptor 1 (EphA1), EPHA1 (gene 2041) (UniProt P21709); assay: NVS_ENZ_hEphA1: NovaScreen (NVS) Enzymatic Assay for human Ephrin type-A Receptor 1 (EphA1) (AID 2283158);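 also: activity is signal loss versus DMSO meaning EphA1 kinase inhibition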
Outline: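 Biochemical kinase assay run cell-free; 1 h incubation; readout is fluorescence with mobility-shift separation of product. Concentration-response up to 50 uM for actives from a 25 uM screen.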

[12] = biological target: human Dual Specificity Protein Phosphatase 3 (DUSP3), DUSP3 (gene 1845) (UniProt P51452); assay: NVS_ENZ_hDUSP3: NovaScreen (NVS) Enzymatic Assay for human Dual Specificity Protein Phosphatase 3 (DUSP3) (AID 2283152);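 also: phosphatase activity of recombinant human DUSP3 on a fluorogenic substrate without cells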
Outline: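 Cell-free fluorescence-intensity enzyme activity assay with recombinant protein and substrate; loss of signal fitted relative to DMSO baseline. Primary screen in duplicate at 25 uM, actives then run in concentration series; measured 0 h after dosing.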

[13] = biological target: human IkappaB Kinase alpha (IKKa), CHUK (gene 1147) (UniProt O15111); assay: NVS_ENZ_hIKKa: NovaScreen (NVS) Enzymatic Assay for human IkappaB Kinase alpha (IKKa) (AID 2283167)
Outline: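 Compounds first run in duplicate at 25 uM, those meeting threshold (e.g. 30% inhibition) retested to maximum 50 uM. Enzyme activity of recombinant IKKa measured by fluorescence with electrophoretic mobility shift separation, 1 hour post-dosing, DMSO baseline.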

[14] = biological target: human Insulin Receptor (InsR), INSR (gene 3643) (UniProt P06213); assay: NVS_ENZ_hInsR: NovaScreen (NVS) Enzymatic Assay for human Insulin Receptor (InsR) (AID 2283168)
Outline: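 Cell-free enzyme assay read 1 h post-dose by fluorescence after substrate/product mobility-shift separation. Duplicate 25 uM primary screen, then singleton concentration-response up to 50 uM for compounds passing threshold; loss of signal vs DMSO.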

[15] = biological target: human AKT serine/threonine Kinase 2 (AKT2), AKT2 (gene 208) (UniProt P31751); assay: NVS_ENZ_hAKT2: NovaScreen (NVS) Enzymatic Assay for human AKT serine/threonine Kinase 2 (AKT2) (AID 2283141)
Outline: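 Cell-free fluorescence/electrophoretic mobility shift readout of recombinant human AKT2 activity, 1 h after chemical dosing. Duplicate primary screen at 25 uM, then singleton concentration-response up to 50 uM; loss of signal versus DMSO baseline.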

[16] = biological target: human c-Jun N-terminal Kinases (JNK2), MAPK9 (gene 5601) (UniProt P45984); assay: NVS_ENZ_hJNK2: NovaScreen (NVS) Enzymatic Assay for human c-Jun N-terminal Kinases (JNK2) (AID 2283171)
Outline: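 Chemicals first tested in duplicate at 25 uM, then in singleton concentration series up to 50 uM, against extracted JNK2 enzyme. Activity loss read by fluorescence with mobility-shift separation 1 h post-dose; DMSO baseline.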

[17] = biological target: human Mitogen-Activated Protein Kinase 1 (MAPK 1), MAPK1 (gene 5594) (UniProt P28482); assay: NVS_ENZ_hMAPK1: NovaScreen (NVS) Enzymatic Assay for human Mitogen-Activated Protein Kinase 1 (MAPK 1) (AID 2283175)
Outline: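 Cell-free recombinant human MAPK1 enzymatic assay, fluorescence/electrophoretic mobility shift read at 1 h; loss of signal vs DMSO. Primary screen in duplicate at 25 uM; actives (e.g. ≥30% inhibition) run as concentration-response up to 50 uM.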

[18] = biological target: human LYN Proto-Oncogene, Src family Tyrosine Kinase (LynA), LYN (gene 4067) (UniProt P07948); assay: NVS_ENZ_hLynA: NovaScreen (NVS) Enzymatic Assay for human LYN Proto-Oncogene, Src family Tyrosine Kinase (LynA) (AID 2283173)
Outline: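 Recombinant kinase with fluorescent substrate; product separated from substrate by electrophoretic mobility shift and read 1 h after dosing. Duplicate screen at 25 uM, then concentration-response up to 50 uM; activity scored as signal loss against DMSO.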

[19] = biological target: human Aurora Kinase A - serine/threonine-protein Kinase 6 (AurA), AURKA (gene 6790) (UniProt O14965); assay: NVS_ENZ_hAurA: NovaScreen (NVS) Enzymatic Assay for human Aurora Kinase A - serine/threonine-protein Kinase 6 (AurA) (AID 2283142)
Outline: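 Recombinant human AurA activity read by fluorescence after mobility-shift separation of product from substrate; 1 hour incubation. Chemicals first run in duplicate at 25 uM, then concentration series to 50 uM if over threshold; fitted relative to DMSO.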

CDK2 (gene 1017) = CDK2 (gene 1017) (UniProt P24941); assay: NVS_ENZ_hCDK2: NovaScreen (NVS) Enzymatic Assay for human Cyclin-Cependent Kinase 2 (CDK2) (AID 2283144)
Outline: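 Compounds screened in duplicate at 25 uM, then in singleton concentration-response to a maximum of 50 uM, against recombinant CDK2; kinase activity read 1 hr after dosing by fluorescence with mobility-shift separation of substrate and product.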

human Fibroblast Growth Factor Receptor 1 (FGFR1), FGFR1 (gene 2260), sequence (P11362 whole entry, looked up): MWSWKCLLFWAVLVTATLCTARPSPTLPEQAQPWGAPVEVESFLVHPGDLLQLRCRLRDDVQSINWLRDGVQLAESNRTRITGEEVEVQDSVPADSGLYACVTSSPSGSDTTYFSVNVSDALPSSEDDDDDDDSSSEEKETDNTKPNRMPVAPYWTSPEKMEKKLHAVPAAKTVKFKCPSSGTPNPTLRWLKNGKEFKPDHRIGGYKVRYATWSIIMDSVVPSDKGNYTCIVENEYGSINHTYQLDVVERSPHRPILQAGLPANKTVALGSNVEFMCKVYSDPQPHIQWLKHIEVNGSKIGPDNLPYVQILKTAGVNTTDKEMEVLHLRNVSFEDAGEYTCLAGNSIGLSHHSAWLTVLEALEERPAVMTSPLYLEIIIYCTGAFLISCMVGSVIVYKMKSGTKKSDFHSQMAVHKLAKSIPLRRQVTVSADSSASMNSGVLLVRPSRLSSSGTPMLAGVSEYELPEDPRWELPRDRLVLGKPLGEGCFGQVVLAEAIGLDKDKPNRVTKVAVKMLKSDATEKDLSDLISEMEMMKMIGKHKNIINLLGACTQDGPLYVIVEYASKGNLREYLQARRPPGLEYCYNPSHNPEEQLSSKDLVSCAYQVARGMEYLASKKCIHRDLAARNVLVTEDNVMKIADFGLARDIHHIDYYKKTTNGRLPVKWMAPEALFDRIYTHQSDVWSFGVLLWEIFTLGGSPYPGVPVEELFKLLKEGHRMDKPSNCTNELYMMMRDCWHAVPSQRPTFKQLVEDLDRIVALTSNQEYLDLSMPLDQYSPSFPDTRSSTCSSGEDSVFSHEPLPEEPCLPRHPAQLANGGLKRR
human Ephrin type-A Receptor 1 (EphA1), EPHA1 (gene 2041), sequence (P21709 whole entry, looked up): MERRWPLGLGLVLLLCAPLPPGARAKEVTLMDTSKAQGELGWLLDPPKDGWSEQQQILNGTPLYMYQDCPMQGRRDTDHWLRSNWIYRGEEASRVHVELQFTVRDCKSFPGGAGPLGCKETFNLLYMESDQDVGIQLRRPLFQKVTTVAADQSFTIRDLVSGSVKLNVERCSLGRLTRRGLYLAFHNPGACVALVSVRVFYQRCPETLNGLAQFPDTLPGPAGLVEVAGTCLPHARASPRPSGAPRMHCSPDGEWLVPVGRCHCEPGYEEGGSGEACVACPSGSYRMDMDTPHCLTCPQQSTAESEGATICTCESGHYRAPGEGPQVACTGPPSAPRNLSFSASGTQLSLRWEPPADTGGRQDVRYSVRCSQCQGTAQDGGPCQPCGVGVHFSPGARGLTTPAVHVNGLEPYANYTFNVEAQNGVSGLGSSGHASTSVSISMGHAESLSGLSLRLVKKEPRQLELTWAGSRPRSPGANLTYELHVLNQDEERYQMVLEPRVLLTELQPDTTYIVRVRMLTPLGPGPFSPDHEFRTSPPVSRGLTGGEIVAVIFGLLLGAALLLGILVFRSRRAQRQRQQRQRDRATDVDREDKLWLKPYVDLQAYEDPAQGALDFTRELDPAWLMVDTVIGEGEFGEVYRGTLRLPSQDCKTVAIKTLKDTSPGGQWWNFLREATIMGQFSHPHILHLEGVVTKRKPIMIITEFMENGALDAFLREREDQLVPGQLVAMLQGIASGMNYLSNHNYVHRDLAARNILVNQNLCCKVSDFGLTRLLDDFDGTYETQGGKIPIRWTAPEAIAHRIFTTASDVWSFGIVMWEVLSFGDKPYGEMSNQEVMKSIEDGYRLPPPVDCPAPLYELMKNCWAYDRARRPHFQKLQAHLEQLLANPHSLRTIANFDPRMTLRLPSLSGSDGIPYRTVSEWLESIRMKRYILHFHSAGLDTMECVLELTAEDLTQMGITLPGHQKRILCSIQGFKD
Glycogen synthase kinase-3 beta (Homo sapiens), sequence (P49841 whole entry, looked up): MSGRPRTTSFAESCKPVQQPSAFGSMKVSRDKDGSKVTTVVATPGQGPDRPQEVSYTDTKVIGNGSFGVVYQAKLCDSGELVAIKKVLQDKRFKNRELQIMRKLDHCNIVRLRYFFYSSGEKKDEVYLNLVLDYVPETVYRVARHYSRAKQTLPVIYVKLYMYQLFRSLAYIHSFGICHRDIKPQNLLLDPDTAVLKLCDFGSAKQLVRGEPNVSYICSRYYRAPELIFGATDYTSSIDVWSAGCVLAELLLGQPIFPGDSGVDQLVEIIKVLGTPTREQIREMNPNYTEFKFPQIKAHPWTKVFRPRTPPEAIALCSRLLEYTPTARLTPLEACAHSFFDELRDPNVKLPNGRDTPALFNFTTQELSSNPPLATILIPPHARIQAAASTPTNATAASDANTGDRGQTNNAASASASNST
human Casein Kinase 1-delta (CK1D), CSNK1D (gene 1453), sequence (P48730 whole entry, looked up): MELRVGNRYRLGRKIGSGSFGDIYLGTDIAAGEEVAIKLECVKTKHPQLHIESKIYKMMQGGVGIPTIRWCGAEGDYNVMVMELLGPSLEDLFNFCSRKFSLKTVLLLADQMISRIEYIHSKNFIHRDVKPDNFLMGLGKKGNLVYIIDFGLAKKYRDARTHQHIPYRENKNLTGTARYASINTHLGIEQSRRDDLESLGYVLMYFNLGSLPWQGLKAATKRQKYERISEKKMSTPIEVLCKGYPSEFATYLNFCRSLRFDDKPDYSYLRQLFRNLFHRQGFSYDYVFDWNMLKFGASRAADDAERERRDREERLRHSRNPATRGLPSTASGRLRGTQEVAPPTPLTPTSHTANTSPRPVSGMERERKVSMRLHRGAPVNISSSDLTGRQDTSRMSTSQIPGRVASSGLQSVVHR
human Esterase Plasma (ES), BCHE (gene 590), sequence (P06276 whole entry, looked up): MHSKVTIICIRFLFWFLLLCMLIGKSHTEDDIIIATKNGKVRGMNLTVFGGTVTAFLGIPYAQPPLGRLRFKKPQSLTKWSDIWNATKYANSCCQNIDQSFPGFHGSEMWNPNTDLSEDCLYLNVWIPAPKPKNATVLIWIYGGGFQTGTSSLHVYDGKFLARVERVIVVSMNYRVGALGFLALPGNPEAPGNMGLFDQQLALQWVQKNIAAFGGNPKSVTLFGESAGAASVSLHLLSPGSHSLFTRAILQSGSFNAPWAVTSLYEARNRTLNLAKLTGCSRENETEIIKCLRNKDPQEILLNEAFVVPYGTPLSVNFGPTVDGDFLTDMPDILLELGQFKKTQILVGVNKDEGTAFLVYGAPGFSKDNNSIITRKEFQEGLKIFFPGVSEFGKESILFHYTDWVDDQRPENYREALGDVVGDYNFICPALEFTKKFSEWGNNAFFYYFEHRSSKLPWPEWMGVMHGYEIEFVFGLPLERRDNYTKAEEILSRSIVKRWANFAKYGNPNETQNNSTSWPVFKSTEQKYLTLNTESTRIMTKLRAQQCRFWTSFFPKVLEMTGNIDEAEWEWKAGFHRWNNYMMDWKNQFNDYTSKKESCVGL
human Colony Stimulating Factor 1 Receptor (CSF1R), CSF1R (gene 1436), sequence (P07333 whole entry, looked up): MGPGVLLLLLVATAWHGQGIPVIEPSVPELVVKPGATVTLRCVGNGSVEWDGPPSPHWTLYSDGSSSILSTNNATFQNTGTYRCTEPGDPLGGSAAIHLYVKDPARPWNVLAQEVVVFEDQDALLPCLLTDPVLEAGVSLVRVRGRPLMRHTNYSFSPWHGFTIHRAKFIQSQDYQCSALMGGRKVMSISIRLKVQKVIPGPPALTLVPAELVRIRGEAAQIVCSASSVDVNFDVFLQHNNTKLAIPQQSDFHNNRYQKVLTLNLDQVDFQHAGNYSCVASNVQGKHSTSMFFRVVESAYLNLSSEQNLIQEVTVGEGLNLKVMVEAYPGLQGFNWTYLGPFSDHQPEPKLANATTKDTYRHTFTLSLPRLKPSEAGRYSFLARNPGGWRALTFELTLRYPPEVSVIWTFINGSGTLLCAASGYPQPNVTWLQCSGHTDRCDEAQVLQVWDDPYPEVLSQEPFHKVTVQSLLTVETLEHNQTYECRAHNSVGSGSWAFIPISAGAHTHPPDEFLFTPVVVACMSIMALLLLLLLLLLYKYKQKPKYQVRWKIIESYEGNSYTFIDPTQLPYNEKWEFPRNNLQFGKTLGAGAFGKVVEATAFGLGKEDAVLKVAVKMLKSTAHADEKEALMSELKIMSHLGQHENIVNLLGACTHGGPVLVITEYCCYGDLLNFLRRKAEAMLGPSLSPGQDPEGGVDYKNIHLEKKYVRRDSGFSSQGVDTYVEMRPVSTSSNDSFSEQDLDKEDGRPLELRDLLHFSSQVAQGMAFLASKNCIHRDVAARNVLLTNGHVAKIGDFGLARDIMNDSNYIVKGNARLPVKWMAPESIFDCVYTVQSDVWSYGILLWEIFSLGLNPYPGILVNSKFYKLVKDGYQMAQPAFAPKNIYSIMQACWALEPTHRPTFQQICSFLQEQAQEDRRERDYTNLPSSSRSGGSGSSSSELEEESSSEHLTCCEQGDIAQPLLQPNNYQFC
human Dual Specificity Protein Phosphatase 3 (DUSP3), DUSP3 (gene 1845), sequence (P51452 whole entry, looked up): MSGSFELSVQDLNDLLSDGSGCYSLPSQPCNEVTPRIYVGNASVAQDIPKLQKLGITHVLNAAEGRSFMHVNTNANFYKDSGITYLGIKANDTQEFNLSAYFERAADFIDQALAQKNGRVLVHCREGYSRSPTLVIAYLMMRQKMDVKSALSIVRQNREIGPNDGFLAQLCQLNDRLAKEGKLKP
human Mitogen-Activated Protein Kinase 1 (MAPK 1), MAPK1 (gene 5594), sequence (P28482 whole entry, looked up): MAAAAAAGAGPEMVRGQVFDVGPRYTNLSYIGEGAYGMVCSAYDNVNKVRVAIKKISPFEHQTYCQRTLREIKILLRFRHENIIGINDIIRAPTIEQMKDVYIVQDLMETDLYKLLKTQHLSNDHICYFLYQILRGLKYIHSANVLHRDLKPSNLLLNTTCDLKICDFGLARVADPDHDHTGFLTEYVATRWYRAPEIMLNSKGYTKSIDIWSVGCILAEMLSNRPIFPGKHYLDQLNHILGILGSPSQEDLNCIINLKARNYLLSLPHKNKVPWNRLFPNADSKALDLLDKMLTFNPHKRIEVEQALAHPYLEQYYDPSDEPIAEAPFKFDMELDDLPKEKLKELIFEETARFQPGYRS
human Elastase, ELANE (gene 1991), sequence (P08246 whole entry, looked up): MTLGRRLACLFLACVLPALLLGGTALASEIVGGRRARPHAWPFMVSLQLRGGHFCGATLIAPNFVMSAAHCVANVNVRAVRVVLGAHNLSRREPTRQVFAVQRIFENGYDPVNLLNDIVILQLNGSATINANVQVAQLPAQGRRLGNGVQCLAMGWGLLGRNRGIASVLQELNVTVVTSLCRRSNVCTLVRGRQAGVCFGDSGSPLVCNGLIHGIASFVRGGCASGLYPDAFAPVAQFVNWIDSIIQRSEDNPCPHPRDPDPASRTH

Question: `CCCCc1ccccc1` was tested. Which outcome [1] did it give?
Answer: inactive

Question: How did the outcome [2] turn out when `CSC(C)(C)C=NO` was run?
Answer: inactive

Question: And the outcome [3]?
Answer: inactive

Question: `OCC1CO1` (stereo not given) was tested. Which outcome [4] did it give?
Answer: inactive

Question: `Nc1ccc2ccccc2c1` was tested. Which AC50 [5] did it give?
Answer: 13.7 µM (active)

Question: And the outcome [4]?
Answer: inactive

Question: `c1ccc(OP(Oc2ccccc2)Oc2ccccc2)cc1` was tested. Which outcome [6] did it give?
Answer: inactive

Question: And the AC50 [7]?
Answer: 37 µM (active)

Question: And the outcome [4]?
Answer: inactive

Question: Which outcome [6] does the source give for `CCOS(=O)(=O)OCC` here?
Answer: inactive

Question: What about the outcome [8] of the same compound?
Answer: inactive

Question: What about the outcome [4] of the same compound?
Answer: inactive

Question: `CCCCN(CCCC)N=O` was tested. Which outcome [3] did it give?
Answer: inactive

Question: For `O=P1(N(CCCl)CCCl)NCCCO1` (stereo not given), which outcome [9] is on record?
Answer: inactive

Question: What about the outcome [5] of the same compound?
Answer: inactive

Question: What about the outcome [3] of the same compound?
Answer: inactive

Question: `Cc1ccc([N+](=O)[O-])cc1C` was tested. Which outcome [10] did it give?
Answer: inactive

Question: For `CCC(C)(C)c1ccc(O)cc1`, which outcome [2] is on record?
Answer: inactive

Question: And the outcome [4]?
Answer: inactive

Question: Which outcome [11] does the source give for `CC(Cl)(Cl)C(=O)O` here?
Answer: inactive

Question: `CCOP(=S)(S)OCC` was tested. Which AC50 [12] did it give?
Answer: 19.9 µM (active)

Question: What does the source list for `O=P(Oc1ccccc1)(Oc1ccccc1)Oc1ccccc1`?
Answer: outcome [10]: inactive; outcome [13]: inactive; outcome [14]: inactive

Question: With `CC(C)(C)c1ccc(O)cc1` as the compound, how does the outcome [15] read?
Answer: inactive

Question: What about the outcome [4] of the same compound?
Answer: inactive

Question: With `c1ccc2c(c1)Nc1ccccc1S2` as the compound, how does the outcome [7] read?
Answer: inactive

Question: What does the source list for `Cc1ccc(O)cc1C`?
Answer: outcome [6]: inactive; outcome [9]: inactive; outcome [4]: inactive; outcome [16]: inactive; outcome [17]: inactive

Question: With `Cc1ccc2c(c1N)C(=O)c1ccccc1C2=O` as the compound, how does the AC50 [11] read?
Answer: 19.2 µM (active)

Question: How did the outcome [3] turn out when `ClC(Cl)(Cl)c1ccccc1` was run?
Answer: inactive

Question: For `CC(C)Nc1ccc(Nc2ccccc2)cc1`, which AC50 [12] is on record?
Answer: 2.71 µM (active)

Question: What about the outcome [11] of the same compound?
Answer: inactive

Question: For `O=c1ssc(Cl)c1Cl`, which AC50 [12] is on record?
Answer: 6.98 µM (active)

Question: For `CC1(C)CN=C(NN=C(/C=C/c2ccc(C(F)(F)F)cc2)/C=C/c2ccc(C(F)(F)F)cc2)NC1`, which AC50 [3] is on record?
Answer: 13.6 µM (active)

Question: For `CCOP(=S)(OCC)SCSc1ccc(Cl)cc1`, which AC50 [12] is on record?
Answer: 17.3 µM (active)

Question: For `Cc1cccc(N)c1`, which outcome [13] is on record?
Answer: inactive

Question: What about the outcome [18] of the same compound?
Answer: inactive

Question: How did the AC50 [12] turn out when `CCOP(=S)(OCC)SCn1nnc2ccccc2c1=O` was run?
Answer: 19.6 µM (active)

Question: For `CCCCN(CCCC)SN(C)C(=O)Oc1cccc2c1OC(C)(C)C2`, which outcome [5] is on record?
Answer: inactive

Question: Which outcome [19] does the source give for `CC(C)(C)OOC(C)(C)C` here?
Answer: inactive

Question: What about the outcome (CDK2 (gene 1017)) of the same compound?
Answer: inactive

Question: What about the outcome [2] of the same compound?
Answer: inactive

Question: What about the outcome [9] of the same compound?
Answer: inactive

Question: And the outcome [11]?
Answer: inactive

Question: And the outcome [4]?
Answer: inactive

Question: And the outcome [16]?
Answer: inactive

Question: And the outcome [17]?
Answer: inactive

Question: For `ClC1=C(Cl)C2(Cl)C3C(Cl)C(Cl)CC3C1(Cl)C2(Cl)Cl` (stereo not given), which outcome [9] is on record?
Answer: inactive

Question: And the outcome [3]?
Answer: inactive

Question: And the outcome [17]?
Answer: inactive

Question: Which outcome [4] does the source give for `CCOC(=O)c1ccccc1C(=O)OCC` here?
Answer: inactive

Question: For `Nc1ccc(Cl)cc1`, which outcome [11] is on record?
Answer: inactive

Question: Which outcome [5] does the source give for `CCNc1nc(Cl)nc(NC(C)(C)C)n1` here?
Answer: inactive

Question: And the outcome [3]?
Answer: inactive

Question: With `O=[N+]([O-])c1ccccc1` as the compound, how does the outcome [6] read?
Answer: inactive

Question: What about the outcome [3] of the same compound?
Answer: inactive
